About 83,000 compounds went through this panel and 20% of them were active in at least one assay; those are over-represented in the sample as a whole.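 The test compound was applied at a single concentration to cells in 96-well plates for 48 hours, and percent growth was recorded.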 Values without a mark were called inactive. Calls of active or inactive are those of the source. The calls were made as follows: active = growth percent below 10; inactive = the rest.

Among the test systems are NCI-H23 lung; NCI-H226 lung; NCI-H322M lung; HOP-62 NSCLC; NCI-H460 lung; NCI-H522 lung; A549/ATCC NSCLC; 786-0 renal; COLO 205 colon; DU-145 prostate; K-562 leukemia; MDA-MB-231 breast; RXF 393 renal; SF-268 CNS; SF-295 CNS; SF-539 CNS; UACC-257 melanoma; M14 melanoma; MALME-3M melanoma.
Holding throughout (assay): NCI-60 one-dose screen, 48 h (100 = growth as untreated, 0 = no growth, -100 = all killed)
Common to all, as to conditions: 10 µM unless noted

Regarding `COc1cc2nc(Cl)nc(Nc3cccc(C4=Nc5c(N)nc(N)nc5NC(c5ccc6c(c5)OCO6)C4)c3)c2cc1OC` (stereo unspecified), the growth in the experiment with NCI-H23 lung was 78.7%; in the experiment with NCI-H226 lung it was 85.3%; in the experiment with NCI-H322M lung it was 83.4%; in the experiment on HOP-62 NSCLC, 40.7%; with NCI-H460 lung, 55.5%; with NCI-H522 lung, 74.1%. Moreover, the growth in the experiment on A549/ATCC NSCLC was 86.1%; in the experiment on 786-0 renal, 61.8%; in the experiment on COLO 205 colon it was 89.1%; with DU-145 prostate, 81.4%; in the experiment with K-562 leukemia, 4.53% (active); in the experiment with MDA-MB-231 breast it was 79.9%. The growth is 56.1% in the experiment on RXF 393 renal; 75.6% in the experiment on SF-268 CNS; 37.7% in the experiment on SF-295 CNS; 86.5% in the experiment on SF-539 CNS; 105% in the experiment on UACC-257 melanoma; 89.7% with M14 melanoma.

For the molecule `CCC(NC(c1cc2cccc3ccc4cccc1c4c32)c1nnnn1C(C)(C)C)C1CCCCC1` (stereo unspecified), the growth in the experiment on NCI-H23 lung was 46.6%; with NCI-H226 lung, 75%; in the experiment with NCI-H322M lung, 79.3%; in the experiment with HOP-62 NSCLC, 69.7%; in the experiment with NCI-H460 lung, 31.2%; with A549/ATCC NSCLC, 69.7%. Moreover, the growth was 67.3% with 786-0 renal; 78.6% in the experiment with COLO 205 colon; 69.7% in the experiment on DU-145 prostate; 35.2% in the experiment with K-562 leukemia; 83.5% in the experiment with MALME-3M melanoma; 55.9% with MDA-MB-231 breast. The growth in the experiment with RXF 393 renal was 69.8%; in the experiment with SF-268 CNS it was 74.6%; in the experiment with SF-295 CNS, 63.5%; in the experiment on SF-539 CNS it was 63.2%; in the experiment with UACC-257 melanoma it was 38.6%; with M14 melanoma, 80.5%.

Turning to `C#CCn1cccc1CNc1ccc(OC)cc1`, the growth in the experiment with NCI-H23 lung is -88.9% (active); in the experiment with NCI-H226 lung, -50.1% (active); with NCI-H322M lung, 47%; in the experiment with HOP-62 NSCLC, -45.3% (active); in the experiment with NCI-H460 lung it was -50.5% (active); in the experiment on NCI-H522 lung it was -57.7% (active). Further, the growth in the experiment with A549/ATCC NSCLC was -47.6% (active); in the experiment on 786-0 renal, -69.6% (active); with COLO 205 colon it was -60.7% (active); in the experiment with DU-145 prostate it was -96.6% (active); in the experiment with K-562 leukemia it was -46.9% (active); in the experiment on MDA-MB-231 breast it was -53.9% (active). For the same molecule, the growth was -32.3% (active) in the experiment on RXF 393 renal; -56% (active) in the experiment with SF-268 CNS; -92% (active) with SF-295 CNS; -94.4% (active) with SF-539 CNS; 23.6% in the experiment with UACC-257 melanoma; 7.08% (active) in the experiment on M14 melanoma.

Consider `NC(N)=Nc1ccc(Oc2cccc(Nc3ccc(Br)c(C(F)(F)F)c3)c2)cc1`, for which the growth is 13.8% with NCI-H23 lung; 39.2% in the experiment on NCI-H226 lung; 44.8% with NCI-H322M lung; -37.1% (active) with HOP-62 NSCLC; -66.9% (active) with NCI-H460 lung; 15% with NCI-H522 lung. Further, the growth with 786-0 renal is 32.7%; with COLO 205 colon, -31.2% (active); with DU-145 prostate, 22.8%; with K-562 leukemia, -11.1% (active); in the experiment with MDA-MB-231 breast, -7.69% (active); in the experiment with RXF 393 renal, 40.7%. Moreover, the growth in the experiment with SF-268 CNS was 25.3%; in the experiment with SF-295 CNS it was -65.3% (active); in the experiment with SF-539 CNS, 54.3%; with UACC-257 melanoma, 0.206% (active); in the experiment on M14 melanoma, 8.54% (active).

As for `NC(N)=Nc1ccc(Oc2cccc(Nc3ccc(Cl)cc3)c2)cn1`, the growth is 29.1% in the experiment with NCI-H23 lung; 29.6% with NCI-H226 lung; -3.11% (active) in the experiment on NCI-H322M lung; -21.3% (active) with HOP-62 NSCLC; -72.6% (active) in the experiment with NCI-H460 lung; -30.1% (active) with NCI-H522 lung. The growth in the experiment with A549/ATCC NSCLC is 24.8%; in the experiment with 786-0 renal it was 35.4%; in the experiment on COLO 205 colon, -64.4% (active); in the experiment on DU-145 prostate, -18.1% (active); in the experiment with K-562 leukemia it was -68.5% (active); with MDA-MB-231 breast it was 10.7%. For the same molecule, the growth in the experiment with RXF 393 renal is 1.19% (active); in the experiment on SF-268 CNS, 41.3%; in the experiment on SF-295 CNS, -75.1% (active); in the experiment with SF-539 CNS, 73.3%; in the experiment with UACC-257 melanoma it was 28.4%; with M14 melanoma it was 42.2%.

With `CC1=N[C@@H]2CN(C(=O)OC(C)(C)C)C[C@@H]2n2c1cc1ccccc1c2=O`, the growth is 93.7% in the experiment on NCI-H23 lung; 99.5% with NCI-H226 lung; 98.6% with NCI-H322M lung; 97.9% in the experiment with HOP-62 NSCLC; 109% in the experiment with NCI-H460 lung; 103% in the experiment on A549/ATCC NSCLC. The growth is 102% in the experiment on 786-0 renal; 107% in the experiment with COLO 205 colon; 111% in the experiment with DU-145 prostate; 97.8% in the experiment on K-562 leukemia; 107% with MALME-3M melanoma; 96.1% in the experiment on MDA-MB-231 breast. Besides, the growth with RXF 393 renal was 110%; with SF-268 CNS, 99.5%; in the experiment with SF-295 CNS, 108%; with SF-539 CNS it was 99.3%; in the experiment with UACC-257 melanoma it was 108%.

Take `CC(C)(C)n1cc(-c2ccnc(NCCCNS(=O)(=O)c3cccc(F)c3)n2)c(-c2ccc(Cl)c(O)c2)n1`: the growth in the experiment with NCI-H23 lung is 100%; in the experiment with NCI-H226 lung, 107%; in the experiment on NCI-H322M lung, 90.9%; in the experiment with HOP-62 NSCLC it was 111%; in the experiment on NCI-H460 lung it was 93.6%; with A549/ATCC NSCLC it was 93.6%. Also, the growth is 99.7% in the experiment with 786-0 renal; 114% in the experiment on COLO 205 colon; 94.4% in the experiment on DU-145 prostate; 59% with K-562 leukemia; 94% in the experiment with MALME-3M melanoma; 103% with MDA-MB-231 breast. Also, the growth in the experiment with RXF 393 renal was 105%; in the experiment with SF-268 CNS, 95.9%; with SF-295 CNS, 108%; with SF-539 CNS it was 104%; with UACC-257 melanoma it was 114%.

Consider `COc1cc2nc(Cl)nc(Nc3cccc(C4=Nc5c(N)nc(N)nc5NC(c5ccc(Br)cc5)C4)c3)c2cc1OC` (stereo unspecified), for which the growth in the experiment with NCI-H23 lung is 91%; in the experiment with NCI-H226 lung it was 93%; with NCI-H322M lung, 98.1%; with HOP-62 NSCLC it was 43.5%; in the experiment with NCI-H460 lung, 28%; with NCI-H522 lung, 68.2%. Further, the growth is 55.9% with A549/ATCC NSCLC; 64.7% in the experiment on 786-0 renal; 66.3% in the experiment on COLO 205 colon; 90% in the experiment with DU-145 prostate; 92.9% in the experiment with MDA-MB-231 breast; 77.2% in the experiment with RXF 393 renal. Besides, the growth is 84.4% in the experiment with SF-268 CNS; 32% in the experiment on SF-295 CNS; 93.2% in the experiment with SF-539 CNS; 105% in the experiment on UACC-257 melanoma; 84.1% in the experiment with M14 melanoma.

In the case of `COc1cc(OC)cc(C(=O)Nc2sc3c(c2C(N)=O)CCC(=O)C3)c1`, the growth with NCI-H23 lung is 19.1%; in the experiment with NCI-H226 lung, 86%; in the experiment on NCI-H322M lung it was 98.6%; in the experiment on HOP-62 NSCLC it was 60%; with NCI-H460 lung, 57.9%; in the experiment on NCI-H522 lung, 5.02% (active). Also, the growth in the experiment on A549/ATCC NSCLC was 95.8%; with 786-0 renal, 85%; in the experiment on COLO 205 colon, 47.2%; in the experiment with DU-145 prostate, 99.4%; in the experiment with MDA-MB-231 breast, 52.4%; in the experiment on RXF 393 renal, 85.1%. In addition, the growth with SF-268 CNS is 30.7%; with SF-295 CNS, 65.3%; in the experiment on SF-539 CNS, 16.6%; with UACC-257 melanoma, 53.2%.

(Values after PubChem BioAssay (NCI).)
